This passage reports Potency and activity change, negative = inhibition results from PubChem BioAssay (NCATS).

Records with an inconclusive call do not appear. The source made the active and inactive calls. Unless noted, calls come from the whole dose curve.

Assay [1] is described as follows: Primary qHTS for Huh7 cytotoxicity: counterscreen for inhibitors of MERS-S pseudotyped particle cell entry (AID 1479147). As to conditions: outcome: dose series up to 57.1 µM unless noted.
Assay [2] in a line: Primary qHTS for Vero E6 cytotoxicity: counterscreen for inhibitors of SARS-S pseudo-typed particle cell entry (AID 1479150). To be noted: outcome: dose series up to 57.1 µM unless noted. (In general: In qHTS, concentration-response curves come from the screen itself.)
The nature of assay [3]: Confirmatory qHTS for VERO E6 Cytotoxicity Assay: Counterscreen for SARS-CoV-2 CPE Assay (AID 1508605). Note: % is set by controls: 0 for no effect and ±100 for the full control effect; nearly all actives have a fitted effect of over 60% in size.
The nature of assay [4]: Confirmatory qHTS for activators (rescue) of SARS-CoV-2 Cytopathic Effect (CPE) (AID 1508606). Note: potency is the fitted concentration of half-maximal effect; nearly all actives have a fitted effect of over 70% in size.
Assay [5] is described as follows: Cytotoxicity counterscreen for inhibitors of SARS-CoV-2 cell entry (AID 1645845). Note: nearly all actives have a fitted effect of over 50% in size. As to conditions: outcome: dose series up to 57.1 µM unless noted. Summed up: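 HEK293-ACE2 cells (Expi293F stably expressing human ACE2) seeded overnight, then compound for 1 h plus 48 h at 37C. Viability as ATP content by luminescence; normalized to wells with cells and media-only wells.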

Assay [6] is described as follows: Primary qHTS for inhibitors of MERS-S pseudo-typed particle cell entry (AID 1479149). For activity change, negative = inhibition: % is set by controls: 0 for no effect and ±100 for the full control effect. Note: nearly all actives have a fitted effect of over 60% in size. Note: potency is the fitted concentration of half-maximal effect. To be noted: outcome: dose series up to 57.1 µM unless noted.
Assay [7] in a line: Primary qHTS to identify inhibitors of SARS-CoV-2 cell entry (AID 1645846). Note: nearly all actives have a fitted effect of over 45% in size. Note: potency is the fitted concentration of half-maximal effect. As to conditions: SARS-CoV-2 pseudovirus cell entry assay, luminescence; activity change, negative = inhibition: at 57.1 µM (top of the series) unless noted. Summed up: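 Data are normalized to wells receiving SARS-CoV-2-S pseudoparticles and those given bald particles. Entry signal was luciferase luminescence in stable hACE2 Expi293F cells, 48 hr post-infection, after 1 hr compound pretreatment.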

Assay [8] can be described thus: qHTS Assay for Identifying Gametocytocidal Compounds (AID 743244; active = well fitted curve in the direction sought with a large enough effect; an effect the other way counts as inactive or inconclusive; note: potency is the fitted concentration of half-maximal effect). To be noted: P. falciparum 3D7 stage III-V gametocytes, alamarBlue, 72 h. In outline: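 Viability read-out was resazurin reduction (alamarBlue, 24 h) measured at Ex 525/Em 598 nm. Beforehand, late-stage (III-V) 3D7 P. falciparum gametocytes at 20,000 cells/well were incubated with compound 72 h at 37C under 5% CO2.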

Assay [9] in a line: Confirmatory qHTS to identify inhibitors of SARS-CoV-2 cell entry (AID 1645844). Note: potency is the fitted concentration of half-maximal effect; nearly all actives have a fitted effect of over 45% in size. Summed up:
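HEK293-ACE2 cells were pretreated 1 h with compound, then infected with MLV-based pseudoparticles bearing C-terminally truncated Wuhan-Hu-1 spike for 48 h at 37C; luciferase luminescence normalized to spike PP and bald PP wells.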

The target in assay [10] is Glutathione peroxidase 1 (Homo sapiens) (UniProt P07203). The assay is described as follows: Primary qHTS Assay for Inhibitors of Recombinant Selenoprotein Glutathione Peroxidase 1 (GPX1) (AID 1845191; active = well fitted curve in the direction sought with a large enough effect; an effect the other way counts as inactive or inconclusive; note: % is set by controls: 0 for no effect and ±100 for the full control effect; nearly all actives have a fitted effect of over 65% in size). In outline: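 GR-coupled assay: compounds preincubated 30 min at room temperature with GPX1, then reaction started with CHP; final 10 nM GPX1, 1 mM GSH, 0.5 mM CHP, 0.5 mM NADPH, 100 nM GR, 0.01% BSA, pH 7.5 Tris buffer. NADPH fluorescence (340/450 nm) read at 0 and 15 min.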

The target of assay [11] is Phospholipid hydroperoxide glutathione peroxidase GPX4 (Homo sapiens) (UniProt P36969). The experiment in a line: Primary qHTS Assay for Inhibitors of Recombinant Selenoprotein Glutathione Peroxidase 4 (GPX4) (AID 1845192; active = well fitted curve in the direction sought with a large enough effect; an effect the other way counts as inactive or inconclusive; note: % is set by controls: 0 for no effect and ±100 for the full control effect; nearly all actives have a fitted effect of over 65% in size). Summed up: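 GR-coupled assay: recombinant GPX4 preincubated 30 min with compound at room temperature; final 200 nM GPX4, 1 mM GSH, 0.5 mM cumene hydroperoxide, 0.5 mM NADPH, 100 nM GR, 0.01% BSA, pH 7.5 Tris. NADPH fluorescence (340/450 nm) read at 0 and 15 min.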

A short description of assay [12]: KB-8-5-11 P-gp reporter qHTS against the NCATS DSHEA and TCM libraries (AID 1919977; active = well fitted curve in the direction sought with a large enough effect; an effect the other way counts as inactive or inconclusive; note: 0% is about no effect). Summed up:
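Cells were seeded, allowed ~4 h to attach, dosed by pin tool (substance titrations), incubated ~72 h at 37C, then lysed with CellTiter-Glo for 30 min at room temperature before luminescence reading.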

Assay [13] can be described thus: VSVG counterscreen qHTS to identify inhibitors of SARS-CoV-2 cell entry (AID 1645847). Note: % is set by controls: 0 for no effect and ±100 for the full control effect; nearly all actives have a fitted effect of over 65% in size. Summed up:
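Counterscreen using VSV-G (not spike) pseudotyped MLV particles on ACE2-expressing Expi293F cells after 1 h compound preincubation; infection ran 48 h at 37 °C. Data normalized to VSV-G PP and bald-PP wells.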
For orientation: A counterscreen serves to expose hits that act by an unwanted route or on another target.

Chain of Glutathione peroxidase 1 (Homo sapiens) (P07203 whole entry, looked up): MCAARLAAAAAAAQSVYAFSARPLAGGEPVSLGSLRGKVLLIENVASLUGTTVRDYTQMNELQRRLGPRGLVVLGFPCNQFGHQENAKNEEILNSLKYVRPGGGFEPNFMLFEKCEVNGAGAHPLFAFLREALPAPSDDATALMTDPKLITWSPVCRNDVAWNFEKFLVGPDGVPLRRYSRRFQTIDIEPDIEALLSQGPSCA
Chain of Phospholipid hydroperoxide glutathione peroxidase GPX4 (Homo sapiens) (P36969 whole entry, looked up): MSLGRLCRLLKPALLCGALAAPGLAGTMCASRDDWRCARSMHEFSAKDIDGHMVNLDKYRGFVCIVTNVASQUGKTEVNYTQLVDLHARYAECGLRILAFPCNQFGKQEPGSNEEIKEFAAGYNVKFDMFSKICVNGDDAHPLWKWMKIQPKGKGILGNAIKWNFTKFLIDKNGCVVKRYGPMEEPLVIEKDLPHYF

For the compound `CN(C)CCC=C1c2ccccc2C(C)(C)c2ccccc21`, the Potency entry in assay [1], in assay [2], in assay [3] and in assay [5] was “inactive” throughout. Besides, the Potency in assay [4] was 10 µM (active).

Regarding `CCCCC(C)(O)CC=C[C@H]1[C@H](O)CC(=O)[C@H]1CCCCCCC(=O)OC` (stereo partly specified), the Potency result in assay [1], in assay [6], in assay [2] and in assay [7] was “inactive” in each case.

On to `C#C[C@]1(O)CC[C@H]2[C@@H]3CCC4=CC(=O)CC[C@@H]4[C@H]3C(=C)C[C@@]21CC`, for which, in [8], the Potency was 7.43 µM (active). For the same compound, the Potency result in assay [1], in [6], in assay [2] and in assay [5] was “inactive” each time.

`CC(CN(C)C)CN1c2ccccc2Sc2ccc(C(F)(F)F)cc21` (stereo unspecified): the Potency result in assay [1], in assay [2], in assay [3] and in assay [5] was “inactive” each time. Also, the Potency in assay [9] was 15.2 µM (active); in assay [7], 12.6 µM (active).

For `O=c1ccc2ccc(OCCCCN3CCN(c4cccc5sccc45)CC3)cc2[nH]1`, the Potency result in assay [1], in assay [2] and in assay [3] was “inactive” each time.

As to `CN1CC(O)c2cc(N=NC(=N)N)c(O)cc21` (stereo unspecified), the Potency result in assay [1], in assay [6] and in assay [2] was “inactive” each time. Also, the activity change, negative = inhibition in [7] is -23.2%.

Take `C[C@H]1CC[C@@H]2[C@@H](C)[C@H]3[C@H](C[C@H]4[C@@H]5CC=C6C[C@@H](O[C@@H]7O[C@H](CO)[C@H](O)[C@H](O[C@@H]8O[C@H](CO)[C@@H](O)[C@H](O)[C@H]8O)[C@H]7O[C@@H]7O[C@@H](C)[C@H](O)[C@@H](O)[C@H]7O)CC[C@]6(C)[C@H]5CC[C@]34C)N2C1`: the Potency result in assay [1] and in [6] was “inactive” in each case. In assay [7], the Potency was 20 µM (active).

As for `CC(CN1c2ccccc2Sc2ccc(S(=O)(=O)N(C)C)cc21)N(C)C` (stereo unspecified), the Potency result in assay [1], in assay [2] and in assay [3] was “inactive” in each case. The Potency in assay [9] was 39.3 µM (active).

As for `c1ccc(CCNCc2ccccc2)cc1`, the Potency result in assay [1], in assay [6], in [2], in assay [5] and in [10] was “inactive” each time.

On to `O=S(=O)(O)c1ccc2c(N=Nc3ccc(S(=O)(=O)O)c4ccccc34)c(O)c(S(=O)(=O)O)cc2c1`, for which the Potency entry in assay [1], in assay [6] and in assay [5] was “inactive” in each case. In addition, in assay [7], the activity change, negative = inhibition was -21.2%.

Consider `CN1C2CC[C@@H]1CC(OC(=O)[C@H](CO)c1ccccc1)C2` (stereo partly specified), for which the Potency result in assay [1], in assay [6] and in [2] was “inactive” in each case. Also, the activity change, negative = inhibition in [7] was -26.3%.

`CCC(C)(C)OC(=O)N[C@@H](Cc1c[nH]c2ccccc12)C(=O)N[C@@H](CCSC)C(=O)N[C@@H](CC(=O)O)C(=O)N[C@@H](Cc1ccccc1)C(N)=O`: the Potency result in [1], in [6] and in [2] was “inactive” throughout. Further, the activity change, negative = inhibition in assay [7] is -23%.

In the case of `O=NCc1ccc([N+](=O)[O-])o1`, the Potency entry in [1] and in [2] was “inactive” each time.

`O=C(OC[C@H]1O[C@@H](OC(=O)c2cc(O)c(O)c(O)c2)[C@H](O)[C@@H](OC(=O)c2cc(O)c(O)c(O)c2)[C@@H]1O)c1cc(O)c(O)c(O)c1`: the Potency entry in [1], in assay [6] and in assay [2] was “inactive” each time. Moreover, in assay [7], the activity change, negative = inhibition was -1.77%.

With `Cc1nn(C)c2c1C(c1ccccc1F)=NCC(=O)N2C`, the Potency result in assay [1], in assay [2], in [5], in [10] and in assay [11] was “inactive” throughout. Also, in assay [6], the Potency was 22.4 µM (active).

`CCCCCCCC/C=C/CCCCCCCC(=O)O`: the Potency result in [1], in [6], in [2], in [5] and in [12] was “inactive” in each case.

For the compound `Cc1cc(C#N)cc(C)c1Oc1nc(Nc2ccc(C#N)cc2)nc(N)c1Br`, the Potency entry in assay [1] and in [2] was “inactive” throughout.

With `CC(C)C[C@H]1C(=O)O[C@H](Cc2ccc(N3CCOCC3)cc2)C(=O)N(C)[C@@H](CC(C)C)C(=O)O[C@H](C)C(=O)N(C)[C@@H](CC(C)C)C(=O)O[C@H](Cc2ccc(N3CCOCC3)cc2)C(=O)N(C)[C@@H](CC(C)C)C(=O)O[C@H](C)C(=O)N1C`, the Potency entry in assay [1], in assay [2], in assay [3] and in assay [5] was “inactive” in each case.

With `Cc1c(Cl)c(C)[n+]([O-])c(Cl)c1-c1noc(-c2cc(O)c(O)c([N+](=O)[O-])c2)n1`, the Potency entry in [1], in assay [6] and in assay [2] was “inactive” in each case. In addition, the Potency in assay [7] was 14.1 µM (active).

With `CNS(=O)(=O)CC1CCC(N(C)c2ncnc3[nH]ccc23)CC1` (stereo unspecified), the Potency entry in assay [1], in [2], in [5] and in assay [7] was “inactive” each time.

As to `CC[C@@H](C)[C@H]1O[C@]2(CC[C@@H]1C)C[C@@H]1C[C@@H](C/C=C(\C)[C@@H](O[C@H]3C[C@H](OC)[C@@H](O[C@H]4C[C@H](OC)[C@@H](O)[C@H](C)O4)[C@H](C)O3)[C@@H](C)/C=C/C=C3\CO[C@@H]4[C@H](O)C(C)=C[C@@H](C(=O)O1)[C@]34O)O2`, the Potency result in assay [1], in assay [2] and in [5] was “inactive” throughout.

In the case of `OC(CCN1CCCCC1)(c1ccccc1)C1CCCC1` (stereo unspecified), the Potency result in assay [1], in [2] and in assay [5] was “inactive” in each case.

On to `C=Cc1c(C)c2cc3nc(cc4[nH]c(cc5nc(cc1[nH]2)C(C)=C5CCC(=O)O)c(CCC(=O)OC)c4C)[C@@]1(C)C3=CC=C(C(=O)OC)[C@@H]1C(=O)OC`, for which the Potency result in assay [1], in assay [2] and in assay [5] was “inactive” each time.

Turning to `CCCCCCCCCC(=O)OCCN1CCN(CCCN2c3ccccc3Sc3ccc(C(F)(F)F)cc32)CC1`, the Potency entry in assay [1], in [2] and in [5] was “inactive” throughout.

On to `CCCCCCCCCC(=O)OCCN1CCN(CC/C=C2\c3ccccc3Sc3ccc(C(F)(F)F)cc32)CC1`, for which the Potency entry in assay [1], in [2] and in [5] was “inactive” throughout.

Consider `COc1c(-c2ccc3cc(NS(C)(=O)=O)ccc3c2)cc(-n2ccc(=O)[nH]c2=O)cc1C(C)(C)C`, for which the Potency result in assay [1], in [2] and in assay [5] was “inactive” in each case.

Turning to `CCCCCCCC(=O)N[C@H](CN1CCCC1)[C@H](O)c1ccc2c(c1)OCCO2`, the Potency result in [1], in [2] and in [5] was “inactive” throughout.

For `COC(=O)C1=C(C#N)NC(C)=C(C(=O)OC(C)C)C1c1cccc([N+](=O)[O-])c1` (stereo unspecified), the Potency entry in assay [1], in assay [2] and in assay [5] was “inactive” each time.

For `Cc1cnc(C(=O)N[C@H]2CCCCC/C=C\[C@H]3C[C@@]3(C(=O)NS(=O)(=O)C3CC3)NC(=O)[C@@H]3C[C@@H](Oc4nc5ccccc5c5ccccc45)CN3C2=O)cn1`, the Potency entry in [1], in assay [2] and in assay [5] was “inactive” throughout.

Take `CCOC(=O)Oc1c(OC)cc(C(=O)O[C@@H]2C[C@@H]3CN4CCc5c([nH]c6cc(OC)ccc56)[C@H]4C[C@@H]3[C@H](C(=O)OC)[C@H]2OC)cc1OC`: the Potency result in assay [1], in assay [2] and in assay [5] was “inactive” in each case. The Potency in assay [7] is 22.4 µM (active).

On to `CCCN1C[C@H](C)[C@@H](O)[C@](C)(O)[C@@H](CC)OC(=O)[C@H](C)[C@@H](O[C@H]2C[C@@](C)(OC)[C@@H](O)[C@H](C)O2)C(C)[C@@H](O[C@@H]2O[C@H](C)C[C@H](N(C)C)[C@H]2O)[C@](C)(O)C[C@H]1C` (stereo partly specified), for which the Potency entry in assay [1], in assay [2], in assay [5] and in assay [13] was “inactive” each time. The Potency in assay [9] is 21.5 µM (active); in [7] it was 11.2 µM (active).

Consider `COc1cc2[nH]c(C)c(CCN3CCN(c4ccccc4)CC3)c2cc1OC`, for which the Potency result in assay [1], in [2] and in assay [5] was “inactive” throughout.

On to `O=C(O)c1ccc2nc(-c3cc(Cl)cc(Cl)c3)oc2c1`, for which the Potency entry in assay [1], in assay [2], in assay [5] and in [7] was “inactive” each time.
